The values that follow come from PubChem BioAssay (Tox21).

SMILES strings stand for the structures. A number with no mark means an inactive call. Records with an inconclusive call do not appear. The source made the active and inactive calls. Unless noted, the call rests on the fitted dose curve; in most records, active means well fitted curve in the direction sought with a large enough effect in the repeat runs; inconclusive means weak or mixed curves; inactive means no such curve, though single readings can be large; an effect the other way counts as inactive or inconclusive.

A short description of test [1]: qHTS assay to identify small molecule antagonists of the estrogen receptor alpha (ER-alpha) signaling pathway using the BG1 cell line in the presence of 0.1 nM 17-beta-estradiol - cell viability counter screen (AID 1259241). Further: nearly all actives have a fitted effect of over 40% in size. The essentials: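 CellTiter-Fluor read (30 min, 37C) on ER-alpha/ERE-luc VM7Luc4E2 cells; 22 hr compound treatment; agonist 0.1 nM E2 final; same-well multiplex.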
For orientation: Quantitative high-throughput screening tests each substance at several concentrations.

In test [2] the target is Androgen receptor (Homo sapiens) (UniProt P10275). Nature of the test: qHTS assay to identify small molecule antagonists of the androgen receptor (AR) signaling pathway using the MDA cell line in the presence of 0.5 nM R1881 (AID 1259243). Further: nearly all actives have a fitted effect of over 50% in size. Further: potency means the concentration at half of the fitted maximal effect. The essentials: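 MDA-kb2 human breast carcinoma cells carrying an MMTV-luciferase reporter (AR- and GR-responsive) were plated, rested 5 hr at 37C, dosed with compounds, then stimulated with 0.5 nM R1881 (final) for 16 hr; luminescence was read after ONE-Glo.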

Test [3] addresses Estrogen receptor (Homo sapiens) (UniProt P03372). The test is described as follows: qHTS assay to identify small molecule antagonists of the estrogen receptor alpha (ER-alpha) signaling pathway using the BG1 cell line in the presence of 0.1 nM 17-beta-estradiol (AID 1259244). Further: nearly all actives have a fitted effect of over 50% in size. Further: potency means the concentration at half of the fitted maximal effect. In a few lines:
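VM7Luc4E2 cells (endogenous full-length ER-alpha, stable 4xERE-luciferase) were grown 5 days in phenol red-free medium with charcoal-stripped FBS, then exposed 22 h at 37C to compounds plus 0.1 nM (final) 17beta-estradiol; ONE-Glo luminescence read-out.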

Test [4] in a line: qHTS assay to identify small molecule phospholipidosis (PLD) inducers (AID 1259344; active means well fitted curve in the direction sought with a large enough effect; an effect the other way counts as inactive or inconclusive). In a few lines:
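Fluorescent phospholipid staining (LipidTOX Red) measured by automated microscopy in fixed HepG2 cells after 24 h treatment; nuclei counterstained with Hoechst 33342; amiodarone as reference inducer.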

Test [5] is described as follows: qHTS assay to identify small molecule HDAC inhibitors (AID 1259364). Further: top concentration of the series differs between compounds; nearly all actives have a fitted effect of over 45% in size. In a few lines:
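Wild-type HCT-116 cells were plated overnight, exposed to compounds for 2 h at 37 °C, then given HDAC-Glo class I/II luminogenic reagent for 30 min at room temperature before luminescence was read.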

The nature of test [6]: qHTS assay to identify small molecule HDAC inhibitors - cell viability counter screen (AID 1259365). Further: series mostly up to about 92 µM; nearly all actives have a fitted effect of over 50% in size. The essentials:
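To flag cytotoxic hits, 1,500 wild-type HCT-116 cells per well, plated the day before, receive test compounds for 2hr at 37 C before CellTiter-Glo reagent and a luminescence read.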

Test [7] can be described thus: qHTS assay to identify small molecule agonists of the sonic hedgehog signaling (Shh) pathway - cell viability counter screen (AID 1259366). Further: nearly all actives have a fitted effect of over 50% in size. Further: potency means the concentration at half of the fitted maximal effect. The essentials:
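Fluorescence from CellTiter-Fluor reports live cells in this counter screen. NIH/3T3-derived Gli1-Luc reporter cells receive test compounds for 24hr at 37C; reagent goes in at 23hr.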

The nature of test [8]: qHTS assay to identify small molecule antagonists of the sonic hedgehog signaling (Shh) pathway - cell viability counter screen (AID 1259367). Further: nearly all actives have a fitted effect of over 55% in size. The essentials:
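Using CellTiter-Fluor, viability of Gli1-Luc reporter 3T3 cells is read by fluorescence in the wells used for the Shh luciferase assay. Treatment lasts 23 hr with conditioned medium, then reagent 1 hr at 37C.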

Test [9] in a line: qHTS assay to identify small molecule agonists of the sonic hedgehog signaling (Shh) pathway (AID 1259368; calls by dose curve; further: series mostly up to about 92 µM; nearly all actives have a fitted effect of over 15% in size). The essentials: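 NIH/3T3-derived 3T3Gli1-Luc cells carrying a stably integrated Gli1 response element–firefly luciferase reporter were plated, left 4 hr at 37 C, then given compounds in DMSO for 24 hr. Luminescence was read 30 min after adding luciferase reagent.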
The target of test [10] is Estrogen receptor beta (Homo sapiens) (UniProt Q92731). The test is described as follows: qHTS assay to identify small molecule agonists of the estrogen receptor beta (ER-beta) signaling pathway (AID 1259377; active means well fitted activation curve with a large enough effect in the signal ratio in the repeat runs, not every such curve was filed as active; the % refers to the signal ratio). The essentials: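 Screening used GripTite ER-beta-UAS-bla cells held in 2% charcoal-stripped FBS medium. After overnight (16 hr) compound incubation at 37C, beta-lactamase activity was detected with a FRET substrate by fluorescence.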

For test [11] the target is unchanged. The test is described as follows: qHTS assay to identify small molecule antagonists of the estrogen receptor beta (ER-beta) signaling pathway (AID 1259378; active means well fitted inhibition curve with a large enough effect in the signal ratio in the repeat runs, not every such curve was filed as active; the % refers to the signal ratio; further: potency means the concentration at half of the fitted maximal effect). The essentials:
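Antagonist mode: compounds added to beta-lactamase reporter HEK293T ER-beta-UAS cells stimulated with E2 (1nM final), 16 hr at 37C. LiveBLAzer B/G FRET substrate, 2 hours room temperature, fluorescence read-out.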

Test [12] in a line: qHTS assay to identify small molecule agonists of the androgen receptor (AR) signaling pathway in the presence of an antagonist - cell viability counter screen (AID 1259379). Further: nearly all actives have a fitted effect of over 25% in size. Further: potency means the concentration at half of the fitted maximal effect. On activity change, negative = cytotoxicity: series mostly up to about 92 µM. The essentials:
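MDA-kb2 human breast carcinoma cells (stable MMTV-luciferase, AR/GR responsive) were seeded 3,000 cells/well, pre-incubated 5 hr at 37C without CO2, then given 3.0uM nilutamide and compounds at 15 concentrations for 16 hr. Viability was read by CellTiter-Fluor fluorescence.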

A short description of test [13]: qHTS assay to identify small molecule agonists of the estrogen receptor beta (ER-beta) signaling pathway - cell viability counter screen (AID 1259380). Further: nearly all actives have a fitted effect of over 30% in size. Further: potency means the concentration at half of the fitted maximal effect. The essentials: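 ER-beta-UAS-bla HEK293T cells in medium with 2% charcoal-stripped FBS were preincubated 6 hr at 37C, dosed with compound in DMSO for 16 hr, then after the bla read, CellTiter-Glo was added for 30 min at room temperature; luminescence recorded.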

In test [14] the target is Androgen receptor (Homo sapiens) (UniProt P10275). Nature of the test: qHTS assay to identify small molecule agonists of the androgen receptor (AR) signaling pathway in the presence of an antagonist (AID 1259381; calls by dose curve; further: nearly all actives have a fitted effect of over 15% in size). The essentials: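 MDA-kb2 human breast carcinoma cells carrying an MMTV-luciferase reporter (AR- and GR-responsive) were treated with compounds at 15 concentrations plus 3.0uM final nilutamide for 16hr at 37C without CO2; luminescence was read after ONE-Glo addition.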

A short description of test [15]: qHTS assay to identify small molecule antagonists of the estrogen receptor beta (ER-beta) signaling pathway - cell viability counter screen (AID 1259382).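 Further: HEK293T cells carrying ER-beta-UAS-bla reporter stimulated with estradiol; series mostly up to about 92 µM; nearly all actives have a fitted effect of over 55% in size.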 In a few lines: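 ER-beta-UAS-bla HEK293T cells (2,000/well, 2% charcoal-stripped FBS) were pre-incubated 6 hr at 37C, then given compound plus 1nM final 17-beta-estradiol for 16 hr. Viability was read in the same wells by CellTiter-Glo luminescence after 30 min at room temperature.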

For test [16], the target named is Estrogen receptor (Homo sapiens) (UniProt P03372). The test is described as follows: qHTS assay to identify small molecule agonists of the estrogen receptor alpha (ER-alpha) signaling pathway in the presence of an antagonist (AID 1259383; calls by dose curve; further: top concentration of the series differs between compounds; nearly all actives have a fitted effect of over 15% in size). The essentials: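 VM7Luc4E2 cells (endogenous full-length ER-alpha, 4×ERE-luciferase) were precultured 5 days in phenol red-free medium with 10% charcoal-stripped FBS, given 10.0nM ICI-182,780 (final), then treated with compounds at 15 concentrations for 22hr at 37C; luminescence read with ONE-Glo.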

Test [17] in a line: qHTS assay to identify small molecule agonists or antagonists of the thyroid stimulating hormone receptor (TSHR) signaling pathway - wild type cell line counter screen (AID 1259384; calls by dose curve). In a few lines: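 Counter screen in untransfected Hek293: compounds (15-point titration, triplicate) plus phosphodiesterase inhibitor Ro20-1724 added after 18 h plating; 30 min RT. Intracellular cAMP via competitive d2/cryptate immunoassay, 1 h incubation.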

Test [18] is described as follows: qHTS assay to identify small molecule antagonists of the sonic hedgehog signaling (Shh) pathway (AID 1259369; calls by dose curve; further: nearly all actives have a fitted effect of over 45% in size; further: potency means the concentration at half of the fitted maximal effect). The essentials: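 NIH/3T3-derived 3T3Gli1-Luc cells with stably integrated Gli1-Luc reporter were preincubated 4hr at 37 C, then given compounds in DMSO plus Shh conditioned medium and incubated 24hr. Firefly luciferase luminescence read after 30min reagent at room temperature.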

Test [19] deals with Thyrotropin receptor (Homo sapiens) (UniProt P16473). The test is described as follows: qHTS assay to identify small molecule antagonists of the thyroid stimulating hormone receptor (TSHR) signaling pathway (AID 1259385; calls by dose curve; further: nearly all actives have a fitted effect of over 20% in size). In a few lines:
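Antagonist mode: compound-treated TSHR-expressing HEK293 cells were stimulated with 1.5 ng/mL TSH (final) in presence of Ro20-1724 for 30 min at RT. HTRF cAMP detection after 1 h; each compound tested at 15 concentrations, triplicate.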

A short description of test [20]: qHTS assay to identify small molecule antagonists of the androgen receptor (AR) signaling pathway using the MDA cell line in the presence of 0.5 nM R1881 - cell viability counter screen (AID 1259242). Further: nearly all actives have a fitted effect of over 45% in size. The essentials: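 MDA-kb2 cells (human breast carcinoma, stably carrying MMTV-luciferase reporter) were exposed to compounds with 0.5 nM R1881 (final) for 16 hr at 37C, 0% CO2; viability then read as live-cell protease fluorescence (CellTiter-Fluor, 30 min) in the same wells.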
On the % scale 0 is the no-effect control and ±100 the full control effect.

Estrogen receptor (Homo sapiens), sequence (P03372 whole entry, looked up): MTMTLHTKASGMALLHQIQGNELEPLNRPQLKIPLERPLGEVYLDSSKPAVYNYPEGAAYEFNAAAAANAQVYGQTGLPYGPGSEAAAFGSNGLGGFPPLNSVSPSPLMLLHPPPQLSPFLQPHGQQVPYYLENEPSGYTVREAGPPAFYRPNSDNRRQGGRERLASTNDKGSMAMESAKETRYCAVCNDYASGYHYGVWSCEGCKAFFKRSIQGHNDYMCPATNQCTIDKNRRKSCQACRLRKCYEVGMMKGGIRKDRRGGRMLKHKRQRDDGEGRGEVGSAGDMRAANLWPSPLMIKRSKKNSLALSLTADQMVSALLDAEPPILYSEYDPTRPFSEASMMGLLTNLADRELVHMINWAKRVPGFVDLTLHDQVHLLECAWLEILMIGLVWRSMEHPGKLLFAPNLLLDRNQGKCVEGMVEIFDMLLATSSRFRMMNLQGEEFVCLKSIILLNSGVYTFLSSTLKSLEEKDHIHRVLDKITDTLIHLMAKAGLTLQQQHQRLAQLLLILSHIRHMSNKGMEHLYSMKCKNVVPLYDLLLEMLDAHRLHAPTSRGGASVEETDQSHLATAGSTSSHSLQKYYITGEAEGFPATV
Androgen receptor (Homo sapiens), sequence (P10275 whole entry, looked up): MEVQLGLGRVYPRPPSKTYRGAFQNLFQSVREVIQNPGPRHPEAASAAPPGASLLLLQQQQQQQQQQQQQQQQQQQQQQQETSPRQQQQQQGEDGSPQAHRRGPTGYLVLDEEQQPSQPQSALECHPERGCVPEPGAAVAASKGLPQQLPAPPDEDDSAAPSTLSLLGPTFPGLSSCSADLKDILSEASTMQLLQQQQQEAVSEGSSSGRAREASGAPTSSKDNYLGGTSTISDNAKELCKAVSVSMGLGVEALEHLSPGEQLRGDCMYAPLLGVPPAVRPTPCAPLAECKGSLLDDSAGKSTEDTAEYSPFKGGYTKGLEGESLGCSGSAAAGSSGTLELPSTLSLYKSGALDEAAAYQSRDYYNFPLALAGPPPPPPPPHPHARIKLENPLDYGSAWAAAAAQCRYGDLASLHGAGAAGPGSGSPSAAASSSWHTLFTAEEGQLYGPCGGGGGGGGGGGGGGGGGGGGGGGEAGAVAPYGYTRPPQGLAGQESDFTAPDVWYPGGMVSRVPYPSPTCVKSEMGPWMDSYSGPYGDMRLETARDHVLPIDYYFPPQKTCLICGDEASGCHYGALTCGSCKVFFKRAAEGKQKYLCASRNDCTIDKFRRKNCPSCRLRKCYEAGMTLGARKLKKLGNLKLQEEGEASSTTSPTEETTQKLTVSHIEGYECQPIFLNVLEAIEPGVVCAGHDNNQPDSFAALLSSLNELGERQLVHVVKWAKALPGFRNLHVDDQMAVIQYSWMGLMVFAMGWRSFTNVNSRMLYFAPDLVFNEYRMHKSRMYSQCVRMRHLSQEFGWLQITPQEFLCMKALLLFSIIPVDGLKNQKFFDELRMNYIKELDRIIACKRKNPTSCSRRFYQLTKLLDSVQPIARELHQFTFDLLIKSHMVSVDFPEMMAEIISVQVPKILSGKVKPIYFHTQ
Thyrotropin receptor (Homo sapiens), sequence (P16473 whole entry, looked up): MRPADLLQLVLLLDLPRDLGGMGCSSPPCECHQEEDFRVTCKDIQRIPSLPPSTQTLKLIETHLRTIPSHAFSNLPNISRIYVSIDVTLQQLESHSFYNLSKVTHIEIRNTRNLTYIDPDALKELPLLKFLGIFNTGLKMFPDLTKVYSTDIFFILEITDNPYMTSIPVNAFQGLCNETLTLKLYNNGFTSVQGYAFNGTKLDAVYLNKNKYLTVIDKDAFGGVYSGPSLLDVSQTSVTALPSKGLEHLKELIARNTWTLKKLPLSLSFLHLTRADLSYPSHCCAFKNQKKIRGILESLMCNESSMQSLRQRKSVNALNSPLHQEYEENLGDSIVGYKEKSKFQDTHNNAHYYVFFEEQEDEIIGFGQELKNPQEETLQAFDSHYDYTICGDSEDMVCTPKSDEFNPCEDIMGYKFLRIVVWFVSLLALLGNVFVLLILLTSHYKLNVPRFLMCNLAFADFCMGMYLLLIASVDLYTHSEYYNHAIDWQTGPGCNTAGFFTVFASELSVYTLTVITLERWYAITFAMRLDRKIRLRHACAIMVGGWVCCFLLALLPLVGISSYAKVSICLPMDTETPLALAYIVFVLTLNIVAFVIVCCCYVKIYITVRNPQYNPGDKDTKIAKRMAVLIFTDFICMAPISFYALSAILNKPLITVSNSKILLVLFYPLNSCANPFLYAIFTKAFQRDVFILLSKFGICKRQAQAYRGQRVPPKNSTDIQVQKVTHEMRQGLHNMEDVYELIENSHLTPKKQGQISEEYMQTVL
Estrogen receptor beta (Homo sapiens), sequence (Q92731 whole entry, looked up): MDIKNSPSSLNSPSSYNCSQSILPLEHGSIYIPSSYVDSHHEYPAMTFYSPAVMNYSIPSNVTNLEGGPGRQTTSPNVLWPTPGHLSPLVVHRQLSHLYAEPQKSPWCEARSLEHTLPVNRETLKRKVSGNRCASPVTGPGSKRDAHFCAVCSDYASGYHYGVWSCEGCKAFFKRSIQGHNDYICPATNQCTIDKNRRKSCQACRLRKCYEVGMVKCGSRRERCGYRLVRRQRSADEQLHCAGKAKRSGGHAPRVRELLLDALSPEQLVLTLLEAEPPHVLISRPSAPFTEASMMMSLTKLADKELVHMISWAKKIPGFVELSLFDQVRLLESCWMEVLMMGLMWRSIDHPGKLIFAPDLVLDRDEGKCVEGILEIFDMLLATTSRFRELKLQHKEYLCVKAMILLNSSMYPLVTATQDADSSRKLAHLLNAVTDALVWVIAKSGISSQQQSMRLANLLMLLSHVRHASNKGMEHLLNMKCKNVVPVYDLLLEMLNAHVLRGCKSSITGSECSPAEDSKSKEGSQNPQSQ

As to `CCCn1cnc2c1c(=O)n(CCCCC(C)=O)c(=O)n2C`, the Potency entry in test [1], in test [2], in test [3], in test [4], in test [5] and in test [6] was “inactive” in each case. In addition, the Potency entry in [7], in test [8], in [10], in test [11], in [12] and in test [13] was “inactive” each time. In addition, the Potency entry in test [14], in test [15], in test [16] and in [17] was “inactive” in each case. Besides, the outcome in [9] was inactive.
`CC(=O)c1ccc2c(c1)N(CCCN1CCC(CCO)CC1)c1ccccc1S2`: the Potency entry in test [1], in [3], in [4], in test [6], in test [10] and in test [16] was “inactive” in each case. Further, the Potency in test [7] was 11.9 µM (active); in test [18], 11.9 µM (active); in [11], 15 µM (active); in test [13] it was 26.6 µM (active). Moreover, the compound was called inactive in test [9].
As for `CCOC(=O)c1cccnc1`, the Potency entry in [1], in test [3], in [4], in [5], in test [6] and in [7] was “inactive” in each case. Besides, the Potency result in test [8], in test [18], in [10], in test [11], in [12] and in test [13] was “inactive” each time. Also, the Potency entry in test [15], in [16], in [17] and in test [19] was “inactive” in each case. Besides, in test [9], the call was inactive.
On to `Cc1ccc(C(C)OC(=O)C2(C)CCC(C(=O)O)C2(C)C)cc1` (stereo unspecified), for which the Potency entry in test [1], in [20], in test [6], in test [7], in test [8] and in [18] was “inactive” throughout. The Potency entry in test [12], in test [13], in [15] and in [19] was “inactive” throughout. Besides, the compound was called inactive in [9].
Turning to `CC(CSC(=O)c1ccccc1)C(=O)N1C[C@@H](Sc2ccccc2)C[C@H]1C(=O)O` (stereo partly specified), the activity change, negative = cytotoxicity in [1] was 3.73% [at 19 µM]; in test [6], -1.25% [at 19 µM]; in test [12], 1.42% [at 19 µM]; in test [13] it was 0.0866% [at 19 µM]; in test [15] it was 5.8% [at 19 µM]. Moreover, the Potency result in [3], in test [4] and in test [16] was “inactive” each time. In addition, the results for the activity change, negative = inhibition in [5], in test [18] and in [19] were 3.83% [at 19 µM], 9.12% [at 19 µM] and -6.99% [at 19 µM], respectively. For the same compound, the viability change, negative = cytotoxic is -5.51% [at 19 µM] in test [7] and 1.29% [at 19 µM] in [8]. Besides, the activation in test [10] was -2.37% [at 19 µM]. The activity, negative = inhibition in [11] is -3.38% [at 19 µM]. Besides, the cAMP activity change in test [17] is 7.8% [at 18.9 µM, hits give high values].
`Cc1cccc(Nc2ccccc2)c1`: the Potency entry in test [1], in test [5], in [6], in test [7], in [8] and in [18] was “inactive” throughout. Moreover, the Potency result in test [13], in test [14], in test [15] and in test [17] was “inactive” in each case. In addition, in [2], the Potency is 24.3 µM (active). Further, in test [9], the compound was called inactive.
Turning to `Cc1oc2c(NC(=O)c3c(Cl)cccc3Cl)cccc2c1C(C)(C)O`, the Potency result in test [1], in test [5], in [6], in test [7], in [8] and in test [16] was “inactive” throughout. Besides, the Potency entry in [17] and in test [19] was “inactive” in each case. The Potency is 13.7 µM (active) in test [3], 8.63 µM (active) in test [18], 21.7 µM (active) in test [12] and 30.6 µM (active) in [13]. Besides, the outcome in test [9] was inactive.
For `OC(CN1CCC(Cc2ccc(F)cc2)CC1)c1ccc(Cl)cc1` (stereo unspecified), the Potency result in [1], in test [4], in [5], in test [6], in test [7] and in test [8] was “inactive” in each case. In addition, the Potency result in test [10], in test [11], in [13], in test [14] and in [15] was “inactive” each time. Also, the Potency in [2] is 29.8 µM (active); in test [18], 23.7 µM (active). Further, the result in [9] was inactive.
